JMJD2A Tudor inh: blocks the human JMJD2A Tudor domain | 390,000 compounds, 4.4% hits | O75164 | AlphaScreen JMJD2A-Tudor / H3K4me3 peptide binding | Potency, µM (series often up to 114 µM), inactives show top-dose activity change, negative = inhibition, most hits filed as inhibitors; also: % is scaled to controls: 0 for no effect and ±100 for the full control effect; nearly all actives have a fitted effect of over 50% in size
HP1b binding inh: inhibitors of HP1-beta chromodomain binding to methylated histone tails | P83916 | AlphaScreen HP1-beta / biotin-H3K9me3 peptide binding | Potency, µM (doses to about 114 µM), for the others: top-dose activity change, negative = inhibition, hits mostly inhibitors | 390,000 compounds, 0.56% hits | AID 540317; also: nearly all actives have a fitted effect of over 70% in size
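Compound inhibition of the preformed complex between 50 nM HP1-beta and 50 nM biotinylated H3K9me3 peptide was read by AlphaScreen. Buffer was PBS pH 7.4 with 0.01% Tween-20. Incubations ran 30 min at room temperature, with 10 ug/mL donor/acceptor beads.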
G9a inh: G9a (human) methyltransferase inhibition. G9a H3K9 monomethylation, AlphaScreen, 2 h. 350,000 compounds, 8.8% hits. AID 504332. Potency, µM (highest dose often 102 µM), without a hit: at the highest dose activity, negative = inhibition, actives largely listed as inhibitors. Q96KQ7; also: % is scaled to controls: 0 for no effect and ±100 for the full control effect; nearly all actives have a fitted effect of over 75% in size
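Using a bead-based AlphaScreen, monomethylated H3K9 product from 2 h room-temperature reactions (G9a 20 nM, peptide 500 nM, SAM 20 uM) was detected with 0.5 ug/mL rabbit anti-H3K9me1 antibody.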
L3MBTL1 inh: L3MBTL1 (human) inhibition; Potency, µM (highest dose often 57.1 µM), inactives show at the highest dose activity, negative = inhibition, hits mostly inhibitors; AlphaScreen L3MBTL1–H3K9me1 peptide binding; 230,000 compounds, 0.66% hits; Q9Y468; AID 485360; also: % is scaled to controls: 0 for no effect and ±100 for the full control effect; nearly all actives have a fitted effect of over 60% in size
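AlphaScreen proximity signal between nickel-chelate acceptor and streptavidin donor beads (final 10 ug/mL) reports binding of 50 nM L3MBTL1 to 75 nM biotin-H3 K9me1 peptide; complex incubated with compounds 30 min at room temperature; cefsulodin titration as control.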
Sfp inh: inhibitors of Bacillus subtilis Sfp phosphopantetheinyl transferase | Q9F4F7 | Biochemical Sfp PPTase activity, qHTS | Potency, µM, inactives show largest response in the series, negative = inhibition, most hits filed as inhibitors | 310,000 compounds, 3.5% hits | AID 1490;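 also: the enzyme is Sfp with the accession as filed and its product quenches rhodamine fluorescence; 0% = enzyme reaction without inhibitor and -100% = no enzyme wells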
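Fluorescence-quenching assay: 15 nM Sfp-PPTase preincubated 15 min at room temperature with compound, then 5 uM rhodamine-CoA and 12.5 uM BHQ-2-labelled YbbR peptide added. Fluorescence (ex 525/em 598 nm) read at start and after 30 min; difference gives rate.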
BAZ2B inh: blocks human BAZ2B; AlphaScreen BAZ2B-H3K14Ac peptide displacement; Potency, µM (doses to about 114 µM), for the others: top-dose activity change, negative = inhibition, usual class: inhibitors; 360,000 compounds, 4.4% hits; AID 504333; also: % is scaled to controls: 0 for no effect and ±100 for the full control effect; nearly all actives have a fitted effect of over 60% in size
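AlphaScreen displacement of biotin-H3(5-23)K14Ac peptide (50 nM final) from BAZ2B (50 nM final) in PBS pH 7.4, 0.01% Tween-20; complex preformed 30 min RT, then compounds (top 110 uM) 30 min RT, beads 20 min dark.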
Active calls of the source: *; ? = inconclusive; · = not tested or not shown; [ ] = dose if it differs, or a comment. In the library only some 12% were active in any assay of this set; here they are far more common. Calls follow the shape of the dose curve; as a rule, active = well fitted curve in the direction sought with a large enough effect; inconclusive = small, poorly fitted or top-dose-only effect, or another doubt; inactive = no such curve, though single readings can be large; an effect the other way counts as inactive or inconclusive. Potency is read from the fitted curve at half-maximal effect.

SMILES	JMJD2A Tudor inh	HP1b binding inh	G9a inh	L3MBTL1 inh	Sfp inh	BAZ2B inh
Nc1c(Cl)ncnc1N/N=C/c1ccccn1	28.2µM*	-18.7%	?	7.94µM*	-6.5%	5.62µM*
COC(=O)C1CCN(c2c([N+](=O)[O-])cc(C(F)(F)F)cc2[N+](=O)[O-])CC1	-20.5%[11.4 µM]	?	?	-22.9%	11.4%	35.5µM*
CCOC(=O)N1CCC(NC(=O)c2cc(COc3c(C)cccc3C)on2)CC1	-3.0%	48.4%	60.6%	·	12.8%	-3.3%
CN=C1S/C(=C\c2ccc(N3CCCC3)c(F)c2)C(=O)N1C	-11.1%	55.4%	6.6%	16.6%	70.8µM*	-9.9%
CCCCn1c(SCC(=O)N2CCN(c3ccccc3)CC2)nc2ccsc2c1=O	-34.8%	29.4%	39.8µM*	-18.5%	?	-31.0%
COc1ccccc1C(=O)NC1CCN(C(=O)Nc2ccc(F)cc2)CC1	0.7%	25.4%	29.0%	·	11.8%	9.2%
Cc1cc(Oc2c(C(F)(F)F)oc3c(CN4CCC(C)CC4)c(O)ccc3c2=O)cc(C)c1Cl	-10.0%	23.9%	0.9%[59 µM]	·	·	0.1%
COCCOC(=O)C1=C(C)NC(C)=C(C(=O)OCCOC)C1/C=C/c1ccccc1OC	-10.3%	20.6%	45.6%	0.2%	4.3%	6.6%
O=C(CSc1nccc(=O)[nH]1)N1CCN(c2ccccc2)CC1	?	-3.0%	·	8.6%	-16.1%	79.4µM*
c1coc(C2Nc3cccc4cccc(c34)N2)c1	·	·	?	·	3.16µM*	?
COc1ccc(CC(=O)NNC(=O)c2cccnc2)cc1OC	-3.4%	39.1%	0.1%	-11.5%	4.2%	?
CCN(CC)CCOC(=O)c1ccc(NC(=O)c2nn(C)c3c2COc2ccccc2-3)cc1	-13.2%	-14.0%	-38.1%[59 µM]	·	·	-14.9%
CCc1ccccc1NC1=NCC(=O)N1Cc1ccc2c(c1)OCO2	-34.4%[11.4 µM]	2.0%	-25.3%[59 µM]	14.4%	3.6%	-4.2%
CCOC(=O)/C(C#N)=C/c1c(N2CCN(c3ccc(OC)cc3)CC2)nc2c(C)cccn2c1=O	?	?	8.91µM*	·	1.9%	8.91µM*
COc1ccccc1CN1CCN(C(=O)c2cccc3ccccc23)CC1	20µM*	?	·	·	·	·
CCOC(=O)C1CCN(C(=O)CCn2c(=O)c3cccn3c3cccnc32)CC1	-9.9%	45.0%	32.0%	·	14.1%	-15.2%
O=c1cc(-c2ccc(O)c(O)c2)oc2cc(O)c(C3OC(CO)C(O)C(O)C3O)c(O)c12 (stereo unspecified)	25.1µM*	4.4%	-2.6%[12.7 µM]	15.8µM*	-11.9%	?
Cc1ccc(C(=O)NN2C(=O)/C(=C/c3cccn3C)SC2=S)cc1	?	?	?	?	20µM*	22.4µM*
CCOC(=O)c1cnc2c(C)cc(C)cc2c1NCCN1CCOCC1	-12.7%	16.4%	-3.2%[59 µM]	·	·	-3.0%
O=C(NNS(=O)(=O)c1ccc2ccccc2c1)c1cccnc1	7.94µM*	9.6%	-16.0%[59 µM]	-2.6%	2.3%	-0.4%
O=C(CSc1nnc(Cc2ccccc2)n1Cc1ccco1)NC1CCCC1	-27.6%	0.9%	-45.0%	-2.2%	?	-31.0%
O=C1Nc2cc(C(=O)N3CCN(c4ccccc4F)CC3)ccc2NC1CSCc1ccccc1F (stereo unspecified)	·	·	?	·	56.2µM*	-30.4%
CCOc1ccccc1CNC(=O)Cn1c(=O)c2cccn2c2ccc(F)cc21	-10.2%	52.0%	-1.6%[59 µM]	·	·	2.2%
CCOC(=O)N1CCN(C(=O)c2cn(C)c3ccc(S(=O)(=O)N4CCOCC4)cc3c2=O)CC1	11.7%	28.3%	·	·	0.6%	-1.1%
CN(c1ccccc1)S(=O)(=O)c1cccc(NC(=O)C2=NN(c3ccccc3)C(=O)CC2)c1	-23.9%	16.9%	·	0.5%	·	·

Assay outcomes from PubChem.
